Measured values published in PubChem BioAssay AID1852 (Sanford-Burnham Center for Chemical Genomics, 2009).
Hit rate of the full screen: of about 2,500 compounds, about 1,100 (44%) were called active. So high a share suggests a set chosen from earlier hits. This is one part of the list. A number with no mark means an inactive call.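 The calls were made as follows: active = inhibition above 50% at 4 µM in the single-point screen; inactive = inhibition of 50% or less.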

Assay: TNF-a-driven NF-kB reporter inhibitors, primary screen, selectivity assay for NOD1/NOD2 signaling inhibitor project, cell-based, HEK293T NF-kB-Luc, luminescence (AID 1852)
Details: TNF-a induced, 14 h, at 4 µM, active compounds read high

Row | Compound | inhibition
1 | O=C(N/N=C/c1ccc[nH]1)c1cc(-c2ccc(Cl)cc2)nc2ccccc12 | 3.4%
2 | O=C(Cc1cc(C(=O)O)c2ccccc2n1)Nc1ccccc1 | -8.7%
3 | O=C(NCCc1ccccc1)c1ccc2c(c1)OCO2 | -77.5%
4 | N#C/C(=C(/O)COC(=O)COc1cccc(Br)c1)c1nc2ccccc2[nH]1 | 33%
5 | O=C(NC(=S)N1CCN(c2ccc(Cl)cc2[N+](=O)[O-])CC1)c1cccs1 | 53.9% (active)
6 | CCOC(=O)/C=C/C(=O)Nc1cccc([N+](=O)[O-])c1 | 72.3% (active)
7 | Nc1nccc(-c2ccc(-n3cnc4ccccc43)cc2)n1 | 67% (active)
8 | C=C1CC2C(CCC3(C)C2CCC3(O)C(C)=O)C2(C)CCC(=O)C=C12 (centres undefined) | 13.6%
9 | CCOC(=O)c1ccc2nc(Nc3nc4ccc(F)cc4s3)sc2c1 | -87.4%
10 | C=CC[n+]1c(/C=C2\C=Cc3cc(C)ccc3N2CC)ccc2ccccc21 | 74.1% (active)
11 | COc1ccc(NS(=O)(=O)c2cccc(NC(=O)c3ccc(S(=O)(=O)N4CCCCCC4)cc3)c2)cc1 | 90.7% (active)
12 | Cc1sc2nc(SCc3ccc(C(=O)O)cc3)n(Cc3ccco3)c(=O)c2c1C | 74.6% (active)
13 | O=C(N/N=C/c1ccccc1O)c1cccc2ccccc12 | 99.3% (active)
14 | Cc1oc(-c2ccccc2Cl)nc1CSc1nc2c(c(=O)[nH]1)CCCC2 | 19.1%
15 | O=C(Nc1ccc([N+](=O)[O-])cc1)Nc1ccc(Cl)cc1F | 12.9%
16 | Cc1cc(C)c(C(=O)/C=C/c2cccc3ccccc23)c(=O)[nH]1 | 92.8% (active)
17 | Cc1ccc(C)c(N2CCN(C(=O)CCS(=O)(=O)c3ccc4c(c3)NC(=O)C(C)S4)CC2)c1 (centres undefined) | 74.4% (active)
18 | CN(C)c1ccnc2sc3c(=O)n(Cc4ccccc4)cnc3c12 | 69.1% (active)
19 | CCOc1ccc(CCNC(=O)c2ccc3c(=O)[nH]c4c(C(=O)NC(C)C)sc(=S)n4c3c2)cc1 | 50.9% (active)
20 | Cc1[nH]n(-c2ncc(-c3ccccc3)s2)c(=O)c1C(c1ccc(Cl)cc1)C(C#N)C#N (centres undefined) | 28.2%
21 | COc1cccc(C(=O)Nc2ccc3nc(N4CCN(c5ncccn5)CC4)cc(C)c3c2)c1OC | 101% (active)
22 | NC(=S)N/N=C\c1c(OCc2ccccc2Cl)ccc2ccccc12 | 66% (active)
23 | O=C(c1cc2nc(-c3ccc(F)cc3)cc(C(F)(F)F)n2n1)N1CCCCC1c1cccnc1 (centres undefined) | 34.3%
24 | CCOC(=O)N1CCN(C(=O)c2ccc([N+](=O)[O-])cc2Cl)CC1 | 43%
25 | Cc1csc2ncnc(N3CCN(C(=S)Nc4ccc(F)cc4F)CC3)c12 | 66.9% (active)

Row | Compound | inhibition
26 | COc1cccc(C(=O)c2sc(NC(C)C)nc2N)c1 | 41.4%
27 | O=C(NCc1ccccc1)C1CCCN1S(=O)(=O)c1ccc(F)cc1 (centres undefined) | 21.4%
28 | O=C(Nc1cccc([N+](=O)[O-])c1)c1ccc2ccccc2c1O | 32.8%
29 | Cn1c(SCC(=O)N2CCCc3ccccc32)nc2ccccc2c1=O | 43.4%
30 | NC(=S)n1[nH]c(-c2ccc([N+](=O)[O-])cc2)c(N=Nc2cccc([N+](=O)[O-])c2)c1=O | 86.6% (active)
31 | COc1ccc(/C=c2/sc3nc(-c4ccccc4)c(-c4ccccc4)n3c2=O)cc1 | -25.7%
32 | COc1ccc(N2CCN(c3cc(=O)n(Cc4ccc(F)cc4)c(=O)[nH]3)CC2)cc1 | 6.1%
33 | CC(C)(C)OC(=O)N1Cc2ccccc2C[C@H]1C(=O)NCC(=O)NC1CCCC1 | 11%
34 | COc1ccc(-n2cc(-c3ccccc3)c3c(N4CCOCC4)ncnc32)cc1 | 12.7%
35 | COc1ccccc1NC(=O)C1CCCN(S(=O)(=O)c2ccc3c(c2)CC(C)N3C(C)=O)C1 (centres undefined) | 47.2%
36 | CCc1cccc(CC)c1NC(=O)CN1CCc2cc(OC)c(OC)cc2C1 | 23.9%
37 | O=C(N/N=C/c1ccc([N+](=O)[O-])s1)c1ccncc1 | 45.8%
38 | Cc1cnc(NC(=O)C2CC(=O)N(c3cccc(Cl)c3)C2)s1 (centres undefined) | 92.4% (active)
39 | CCOC(=O)c1ccc(NC(=O)Cn2ncc(Cl)c(Cl)c2=O)cc1 | 60.3% (active)
40 | Cc1ccccc1OCc1nc2ccccc2c(=O)n1/N=C/c1cn[nH]c1-c1ccc(Br)cc1 | 3.5%
41 | O=C(/C=C/c1cccs1)Nc1sc2c(c1C(=O)O)CCCC2 | 17.8%
42 | Cc1ccc(S(=O)(=O)NCc2ccc(C(=O)N3CCN(c4ccc([N+](=O)[O-])cc4)CC3)cc2)cc1 | 43.8%
43 | O=C(Nc1ccc(F)cc1)c1nn(-c2ccccc2)c(=O)cc1Cl | -30.5%
44 | CCS(=O)(=O)c1ccc2oc(SCC(=O)NCc3ccccc3)nc2c1 | 36.5%
45 | CCOc1cccc(/C=C/c2ccc3cccc(O)c3n2)c1O | 4.2%
46 | COc1cc(OC)cc(-c2cc3nc(C)c(CCC(=O)O)c(C)n3n2)c1 | 85.7% (active)
47 | CCOC(=O)/C=C/C(=O)Nc1ccc(S(=O)(=O)Nc2c(C)cc(C)cc2C)cc1 | 25.7%
48 | Cc1ccccc1C(=O)Nc1ccc(-c2nc3ccc(C(=O)c4ccccc4)cc3[nH]2)cc1 | 38.3%
49 | COc1cccc(N=Nc2ccc(O)c3ncccc23)c1 | 61% (active)
50 | O=c1c2c(nc3c(-c4ccc(Cl)cc4)c[nH]n13)CCC2 | 102% (active)

Row | Compound | inhibition
51 | Cc1ccc(S(=O)(=O)NC(C(=O)N2CCOCCOCCOCC2)C(C)C)cc1 (centres undefined) | 15.4%
52 | C=CC[n+]1c(-c2ccc(Cl)cc2Cl)csc1Nc1ccc(NC(C)=O)cc1 | 64% (active)
53 | CC(=O)NC(c1ccccc1)c1cc([N+](=O)[O-])c2cccnc2c1O (centres undefined) | 99.5% (active)
54 | CCOC(=O)C1=C(c2ccc(OC)cc2)C(=O)c2ccccc2C1=O | 108% (active)
55 | CCN(c1ccc(C)cc1)S(=O)(=O)c1nnc(NC(=O)c2ccco2)s1 | 10.4%
56 | O=S(=O)(Nc1cccc2cccnc12)c1ccccc1 | -4%
57 | COc1cc(/C=C(/C(=O)c2cccs2)c2nc3ccccc3[nH]2)ccc1O | 31.5%
58 | Cc1cc(C)cc(NC(=O)CSc2nnc(Cc3cccn3C)n2-c2ccc(F)cc2)c1 | 59.6% (active)
59 | COc1ccc(C(=O)Nc2sc3c(c2C(=O)NCc2ccco2)CCCC3)cc1OC | -42.2%
60 | Cc1cc(Nc2nc3ccccc3nc2Cl)n(-c2ccc([N+](=O)[O-])cc2)n1 | 28.5%
61 | COc1ccc(CNS(=O)(=O)c2ccc3c(c2)CC(C)N3C(=O)C2CC2)cc1 (centres undefined) | 30%
62 | O=C(C(Cl)Cl)N1c2ccccc2OCC1c1ccccc1 (centres undefined) | 37.8%
63 | Cc1sc(NC(=O)CSc2ncn(-c3ccccc3)n2)nc1-c1ccccc1 | 33.1%
64 | C(=N\Nc1nc2ccccc2s1)/c1ccccn1 | 105% (active)
65 | Cc1ccc(N(Cc2cc(=O)[nH]c3ccccc23)C(=O)CCl)cc1 | 106% (active)
66 | Cc1ccc(C(=O)N2CCN(c3ccc(NC(=O)c4ccc5c(c4)OCCO5)cc3)CC2)cc1 | 84.2% (active)
67 | Cc1nc2c(Br)cc(Br)cc2cc1O | 8.1%
68 | COc1ccccc1-c1cc(C(F)(F)F)nc(S(=O)(=O)CCCC(=O)N2CCOCC2)n1 | 51.1% (active)
69 | CN(C)S(=O)(=O)Oc1ccc(C(=O)Nc2cccc(C(F)(F)F)c2)cc1 | 36.5%
70 | COc1ccc(OC)c(Nc2c3ccccc3nc3ccccc23)c1 | 20.8%
71 | Cc1ccc([N+](=O)[O-])cc1N=Nc1c(-c2ccc([N+](=O)[O-])cc2)[nH]n(C(N)=S)c1=O | 80.4% (active)
72 | Cc1ccnc(NC(=O)Nc2ccc3c(c2)N(C)C(=O)CS3)c1 | -55.6%
73 | COc1ccc(-n2nnnc2S(=O)(=O)CC(=O)N2CCCCC2)cc1 | 102% (active)
74 | N#Cc1c2ccc(O)cc2n2ccccc12 | 70% (active)
75 | NC(=O)c1sc2nc3c(c(-c4ccccc4)c2c1N)CCC3 | 96.6% (active)

Row | Compound | inhibition
76 | O=C(Nc1nnc(-c2ccc3c(c2)CCCC3)o1)c1ccc(Cl)cc1Cl | 101% (active)
77 | COc1ccc(CCNC(=O)c2cc(=O)c3cc(C)ccc3o2)cc1OC | 19.4%
78 | CN(Cc1cccnc1)C(=O)c1cc(COc2ccc3ncccc3c2)on1 | 42.9%
79 | O=C(CN1CCOCC1)Nc1nc(-c2ccc3c(c2)CCN3S(=O)(=O)c2ccccc2)cs1 | -1%
80 | CC(C)C(=O)N1CCN(c2ccc(NC(=O)c3ccc4c(c3)OCCO4)cc2Cl)CC1 | 80.5% (active)
81 | Cc1ccc(C)c(NC(=O)c2ccccc2NS(=O)(=O)c2cc([N+](=O)[O-])ccc2C)c1 | 75.8% (active)
82 | O=C(O)CCCN1C(=O)/C(=C\C(Cl)=C\c2ccccc2)SC1=S | 77.9% (active)
83 | CN(C)c1cc[n+](CC(=O)c2ccc(-c3ccccc3)cc2)cc1 | 47.3%
84 | Cc1cc(=O)n(C)c(=O)n1CCCCOc1ccc([N+](=O)[O-])cc1 | 24.7%
85 | C(=N\Nc1nc(-c2ccccn2)nc2ccccc12)/c1ccccc1 | 78.9% (active)
86 | Cn1ncc2c(N3CCN(c4ccc(Cl)c(Cl)c4)CC3)ncnc21 | 104% (active)
87 | C=CCNc1ncnc2ccc(Br)cc12 | 25.1%
88 | Cc1cc(NC(=O)c2ccc(C)s2)n(-c2nc3ccccc3[nH]2)n1 | 31.1%
89 | Cc1ccc(-n2c(O)c(/C=C3/C(c4ccccc4)=Nc4ccccc43)c(=O)[nH]c2=O)cc1 | 28.1%
90 | O=CN1CCN(c2c([N+](=O)[O-])c(=O)oc3ccccc23)CC1 | -17%
91 | O=[N+]([O-])c1ccc(NC(=S)NCc2ccc(F)cc2)cc1 | 22.1%
92 | CCCCc1cc(=O)oc2cc(OCC(=O)Nc3cccnc3)c(Cl)cc12 | 85.3% (active)
93 | c1ccc(CN2CCN(c3ncnc4c3[nH]c3ccccc34)CC2)cc1 | 73.4% (active)
94 | CCC(C(=O)Nc1cccnc1)c1ccccc1 (centres undefined) | 3.6%
95 | CCOc1ccc(OCCN2C(=O)NC3(CCCc4ccccc43)C2=O)cc1 (centres undefined) | 18.7%
96 | Cn1c(=O)[nH]c(=O)c2c1nc(N1CCC(Cc3ccccc3)CC1)n2Cc1ccccc1 | 41.2%
97 | Cc1ccn2cc(-c3cc4ccccc4oc3=O)nc2c1 | -79.5%
98 | C/C(=N\NC(=O)c1cccc2ccccc12)c1ccccn1 | 103% (active)
99 | CCOC(=O)c1csc(Nc2nc3ccc(F)cc3s2)n1 | 106% (active)
